± gives the uncertainty stated by the source. In all, about 9,900 compounds were measured (“viability index relative to DMSO control”: median about 1, lowest 2% from about 0.85 on). This excerpt belongs to a sample that is enriched for the lowest values.
Tested on: Plasmodium falciparum NF54 stage V gametocytes
Assay: viability index relative to DMSO control (fraction); higher = less gametocyte killing
Conditions: 2.5 µM, incubation time: 72 h
In short: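 Compound at 2.5 µM was incubated for 72 hr at 37°C under low oxygen with P. falciparum NF54 stage V gametocytes (0.75% gametocytemia, 1.25% hematocrit, 10 µl, serum-free screening medium) in 1,536-well plates. Staining used 3 µl of 2.5 µM MitoTracker Red CMXRos plus 0.13% saponin for one to two hours, and red particles of 20–70 µm2 were counted in one imaged field per well. Each viability index is that count relative to the plate mean of solvent-only wells.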

[1] = library set: Broad Institute DOS
[2] = library set: Broad Institute Blood Stage

SMILES | viability index [1] | viability index [2]
CS(=O)(=O)N1CC(=O)N2[C@@H](CO)[C@H](c3ccc(Br)cc3)[C@@H]2C1 | 1.05 ± 0.057 | 
CCCNC(=O)N1C[C@]2(CCN(CC2)C(=O)Nc2cccc(F)c2)c2c([C@H]1CO)n(C)c1cc(OC)ccc21 | 0.991 ± 0.079 | 
O=C(Cc1cccnc1)N1CC(=O)N2[C@H](CO)[C@H](c3ccc(C#CC4CCCCC4)cc3)[C@H]2C1 | 0.801 ± 0.073 | 
CCCN(C)C[C@H]1Oc2cc(/C=C/c3ccccc3)ccc2S(=O)(=O)N([C@H](C)CO)C[C@@H]1C | 1.02 ± 0.016 | 
O=S(=O)(c1ccccc1)N1CCCCN2[C@H](CO)[C@@H](c3ccc(C#CC4CCCC4)cc3)[C@H]2C1 | 1.03 ± 0.056 | 
O=S(=O)(c1cccc(F)c1)N1CC[C@H]2[C@H](CO)Nc3ccc(C#Cc4ccccc4F)cc3[C@H]21 | 1.1 ± 0.012 | 
COc1ccc(NC(=O)N(C)C[C@@H]2Oc3c(NC(=O)CCCCCC(=O)Nc4ccccc4N)cccc3C(=O)N([C@@H](C)CO)C[C@H]2C)cc1 | 1.07 ± 0.091 | 
CN1[C@@H]2CN(C(=O)C3CCCCC3)c3ccccc3[C@@H]2[C@@H]1CO | 1.06 ± 0.063 | 
O=C(C1CCOCC1)N1[C@@H](CO)[C@@H](c2ccccc2)C12CN(Cc1cccc(Cl)c1)C2 | 1.103 ± 0.0018 | 
C[C@H]1CN([C@@H](C)CO)S(=O)(=O)c2ccc(C#Cc3cccc(F)c3)cc2O[C@H]1CN(C)S(=O)(=O)c1cn(C)cn1 | 1.04 ± 0.054 | 
C[C@@H]1CN([C@@H](C)CO)C(=O)c2cccc(NC(=O)C3CC3)c2O[C@@H]1CN(C)C(=O)Nc1ccc(C(F)(F)F)cc1 |  | 0.594 ± 0.06
C[C@@H]1CN([C@@H](C)CO)C(=O)c2cccc(NC(=O)c3ccc(-c4nccs4)cc3)c2O[C@H]1CN(C)C(=O)Nc1ccc(C(F)(F)F)cc1 | 1.011 ± 0.0069 | 
COc1ccc(S(=O)(=O)Nc2ccc3c(c2)C(=O)N([C@@H](C)CO)C[C@H](C)[C@@H](CN(C)Cc2ccc(C(F)(F)F)cc2)OCCCC[C@@H](C)O3)cc1 | 0.829 ± 0.0097 | 
O=S(=O)(c1ccccc1)N1CCCCN2[C@H](CO)[C@H](c3ccc(C#CC4CCCC4)cc3)[C@H]2C1 | 0.8253 ± 0.0077 | 
COc1ccc(S(=O)(=O)Nc2ccc3c(c2)C(=O)N([C@H](C)CO)C[C@@H](C)[C@@H](CN(C)S(=O)(=O)c2ccc(Cl)cc2)OCCCC[C@@H](C)O3)cc1 | 0.533 ± 0.11 | 
COc1ccc2c3c([C@@H](CO)N(C[C@]33CCN(CC3)C(=O)Nc3cccc(F)c3)C(=O)CN3CCOCC3)n(C)c2c1 | 0.993 ± 0.12 | 
CCCC#Cc1ccc2c(c1)O[C@@H](CN(C)Cc1ccccn1)[C@@H](C)CN([C@@H](C)CO)S2(=O)=O | 0.884 ± 0.045 | 
Cc1noc(C)c1S(=O)(=O)N(C)C[C@H]1OCc2ccccc2-c2c(n(C)c3ccccc23)C(=O)N([C@H](C)CO)C[C@H]1C | 0.948 ± 0.025 | 
Cc1noc(C)c1S(=O)(=O)Nc1ccc2c(c1)C(=O)N([C@@H](C)CO)C[C@H](C)[C@@H](CN(C)C(=O)Nc1cccc3ccccc13)OCCCC[C@H](C)O2 | 0.984 ± 0.043 | 

SMILES | viability index [1] | viability index [2]
COc1ccccc1C#Cc1ccc([C@@H]2[C@H](C#N)N(C(=O)C3CCC3)[C@H]2CO)cc1 | 1.03 ± 0.09 | 
C[C@H](CO)N1C[C@H](C)[C@@H](CN(C)Cc2cccc3c2OCCCO3)OCc2ccccc2-c2ccccc2C1=O | 1.06 ± 0.093 | 
C[C@@H]1CCn2cc(nn2)COC[C@H](C)NC1=O | 1.06 ± 0.018 | 
COc1ccccc1CN1CC[C@@H]2[C@H](CO)Nc3ccc(-c4cccc(C(=O)N(C)C)c4)cc3[C@@H]21 | 0.841 ± 0.072 | 
COc1cccc(C#Cc2ccc([C@H]3[C@@H](CO)N4C(=O)CN(C(=O)c5ccccc5)C[C@H]34)cc2)c1 |  | 0.754 ± 0.074
O=C(Cc1cccnc1)N1CC(=O)N2[C@@H](CO)[C@H](c3ccc(/C=C/c4ccccc4)cc3)[C@@H]2C1 | 1.015 ± 0.0057 | 
C[C@@H]1CCCCO[C@@H](CN(C)S(=O)(=O)c2ccc(F)cc2)[C@@H](C)CN([C@@H](C)CO)C(=O)c2cc(N(C)C)ccc2O1 | 0 | 
CN(C)C(=O)c1cccc(-c2ccc3c(c2)[C@@H]2[C@@H](CCN2C(=O)c2cnccn2)[C@H](CO)N3)c1 | 1.17 ± 0.072 | 
O=C(C[C@H]1CC[C@H]2NC[C@@H](O)COC[C@@H]2O1)N1CCc2ccccc2C1 | 1.03 ± 0.049 | 
C[C@H](CO)N1C[C@H](C)[C@H](CN(C)S(=O)(=O)c2cn(C)cn2)Oc2cc(C#Cc3cccc(F)c3)ccc2S1(=O)=O | 0.9878 ± 0.0014 | 
Cc1ccc(-c2ccccc2[C@H]2[C@@H](C#N)N(c3ncc(-c4ccccc4)s3)[C@H]2CO)cc1 | 0.985 ± 0.14 | 
O=C(c1ccccn1)N1C[C@H]2[C@@H](c3ccccc31)[C@@H](CO)N2C(=O)Nc1ccccc1Cl | 1.05 ± 0.026 | 
C/C=C/c1ccc([C@H]2[C@H]3CNC[C@@H]2N3S(=O)(=O)Cc2ccccc2)cc1 | 1.06 ± 0.047 | 
COc1ccccc1-c1ccc2c(c1)[C@H]1[C@H](CCN1Cc1ccccc1F)[C@@H](CO)N2 | 1.02 ± 0.035 | 
O=C(C[C@@H]1C[C@H]2c3cc(NS(=O)(=O)c4ccccc4)ccc3O[C@H]2[C@@H](CO)O1)N1CCOCC1 | 1.05 ± 0.026 | 
O=C(N[C@H]1CC[C@@H](CCn2cc(-c3ccccc3F)nn2)O[C@H]1CO)c1ccc2c(c1)OCO2 | 1.1 ± 0.06 | 
CCNC(=O)C[C@@H]1CC[C@H]2[C@@H](COC[C@H](O)CN2C(=O)c2ccccn2)O1 | 1.14 ± 0.062 | 
COc1ccc(S(=O)(=O)Nc2ccc3c(c2)CC(=O)N([C@@H](C)CO)C[C@@H](C)[C@H](CN(C)C(=O)Nc2c(C)noc2C)O3)cc1 | 0.986 ± 0.019 | 

From the supplement of paper PMC4723716
